Source: PubChem BioAssay
Activity calls are given as the source filed them. Cut-off read from the data, not from the text of the source, unless noted: active = inhibition above about 36%; inactive = the rest.

Legend:
[1] = biological target: Nuclear receptor coactivator 3 (Homo sapiens) (UniProt Q9Y6Q9); assay: SRC3 coactivator transcriptional activity inhibitors, confirmation, cell-based, luminescence, quadruplicate (AID 588792;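 active = mean inhibition over 43.08%, the solvent-only control mean plus 3 SD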;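 note: 0% = DMSO treated cells and 100% = gossypol at 36 µM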); conditions: HEK293 GAL4-SRC3 luciferase reporter, at 3.6 µM, stronger effect = higher value
[2] = test system: transactivating tegument protein VP16 (Human herpesvirus 1), Gal4-VP16 luciferase reporter; assay: VP16 transactivation inhibitors, counter-screen for SRC3 inhibitor project, cell-based, luminescence, high throughput (AID 588794; in the data active = inhibition above about 30%); conditions: mammalian cells, VP16-driven luciferase reporter luminescence; at 3.6 µM; stronger effect = higher value
[3] = biological target: Nuclear receptor coactivator 1 (Homo sapiens) (UniProt Q15788); assay: SRC1 coactivator transcriptional activity inhibitors, confirmation, cell-based, luminescence, quadruplicate (AID 588820;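 active = mean inhibition above 46.68%, the untreated control wells mean plus 3 SD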;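 note: 0% = DMSO wells and 100% = gossypol 36 µM treated wells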); conditions: HEK293 GAL4-SRC1 luciferase reporter, at 3.6 µM, stronger effect = higher value
Sequence of Nuclear receptor coactivator 1 (Homo sapiens) (Q15788 whole entry, looked up, the tested form may be a part): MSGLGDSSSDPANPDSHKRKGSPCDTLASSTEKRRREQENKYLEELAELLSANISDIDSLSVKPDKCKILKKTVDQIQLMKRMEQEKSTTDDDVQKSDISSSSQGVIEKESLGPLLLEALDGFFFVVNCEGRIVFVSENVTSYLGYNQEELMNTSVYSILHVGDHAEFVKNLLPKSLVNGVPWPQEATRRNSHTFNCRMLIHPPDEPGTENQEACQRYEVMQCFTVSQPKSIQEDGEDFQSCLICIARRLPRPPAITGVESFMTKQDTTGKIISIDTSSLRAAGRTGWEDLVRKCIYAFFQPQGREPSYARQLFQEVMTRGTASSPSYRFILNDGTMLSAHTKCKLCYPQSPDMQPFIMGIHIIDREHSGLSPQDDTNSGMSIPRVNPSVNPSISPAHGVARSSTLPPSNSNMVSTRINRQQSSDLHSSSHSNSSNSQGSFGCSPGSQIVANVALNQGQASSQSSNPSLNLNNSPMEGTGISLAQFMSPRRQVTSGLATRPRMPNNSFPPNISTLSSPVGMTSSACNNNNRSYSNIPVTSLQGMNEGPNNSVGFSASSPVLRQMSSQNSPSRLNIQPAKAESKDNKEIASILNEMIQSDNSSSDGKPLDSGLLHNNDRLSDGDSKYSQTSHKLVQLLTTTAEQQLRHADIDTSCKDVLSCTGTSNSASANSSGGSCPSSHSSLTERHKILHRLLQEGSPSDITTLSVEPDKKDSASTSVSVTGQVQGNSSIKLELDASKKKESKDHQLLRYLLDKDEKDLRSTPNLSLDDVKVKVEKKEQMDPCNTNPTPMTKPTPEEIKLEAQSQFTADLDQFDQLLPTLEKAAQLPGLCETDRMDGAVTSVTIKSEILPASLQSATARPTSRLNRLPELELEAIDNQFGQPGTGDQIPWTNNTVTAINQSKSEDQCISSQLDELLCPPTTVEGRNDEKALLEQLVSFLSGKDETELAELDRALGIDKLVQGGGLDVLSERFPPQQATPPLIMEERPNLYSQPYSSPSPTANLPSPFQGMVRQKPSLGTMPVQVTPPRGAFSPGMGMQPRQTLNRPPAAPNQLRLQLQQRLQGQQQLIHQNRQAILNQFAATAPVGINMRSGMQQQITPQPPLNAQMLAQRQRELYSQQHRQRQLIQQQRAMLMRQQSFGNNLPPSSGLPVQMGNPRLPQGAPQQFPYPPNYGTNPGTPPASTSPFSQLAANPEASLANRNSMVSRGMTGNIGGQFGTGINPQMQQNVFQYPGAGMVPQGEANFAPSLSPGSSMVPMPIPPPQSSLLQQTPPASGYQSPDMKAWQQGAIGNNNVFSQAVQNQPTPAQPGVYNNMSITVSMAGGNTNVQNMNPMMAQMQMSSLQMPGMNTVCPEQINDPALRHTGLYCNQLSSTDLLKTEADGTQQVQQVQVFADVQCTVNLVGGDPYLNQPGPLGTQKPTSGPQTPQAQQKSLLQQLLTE

[4] = VP16 transactivation inhibitors, counter-screen for SRC1 inhibitor project, cell-based, luminescence, high throughput (AID 588824; in the data active = inhibition above about 25%); conditions: cell-based VP16 transactivation luciferase luminescence; at 3.6 µM; stronger effect = higher value
[5] = StAR promoter reporter inhibitors, counter-screen for LRH-1 inverse agonist project, cell-based, luminescence, high throughput (AID 651611; in the data active = inhibition above about 28%); conditions: StAR promoter luciferase reporter counterscreen, at 3.6 µM, stronger effect = higher value
[6] = biological target: Nuclear receptor subfamily 5 group A member 2 (Homo sapiens) (UniProt O00482); assay: LRH-1 (NR5A2) inverse agonists, retest, confirmation, cell-based, luminescence (AID 651613; in the data active = inhibition above about 42%;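 note: HEK293T cells co-transfected with LRH-1 and StAR promoter luciferase reporter; 0% = vehicle wells and 100% = parental cells lacking receptor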); conditions: cell-based LRH-1 luciferase reporter, inverse agonism; at 3.6 µM; stronger effect = higher value
Sequence of Nuclear receptor subfamily 5 group A member 2 (Homo sapiens) (O00482 whole entry, looked up): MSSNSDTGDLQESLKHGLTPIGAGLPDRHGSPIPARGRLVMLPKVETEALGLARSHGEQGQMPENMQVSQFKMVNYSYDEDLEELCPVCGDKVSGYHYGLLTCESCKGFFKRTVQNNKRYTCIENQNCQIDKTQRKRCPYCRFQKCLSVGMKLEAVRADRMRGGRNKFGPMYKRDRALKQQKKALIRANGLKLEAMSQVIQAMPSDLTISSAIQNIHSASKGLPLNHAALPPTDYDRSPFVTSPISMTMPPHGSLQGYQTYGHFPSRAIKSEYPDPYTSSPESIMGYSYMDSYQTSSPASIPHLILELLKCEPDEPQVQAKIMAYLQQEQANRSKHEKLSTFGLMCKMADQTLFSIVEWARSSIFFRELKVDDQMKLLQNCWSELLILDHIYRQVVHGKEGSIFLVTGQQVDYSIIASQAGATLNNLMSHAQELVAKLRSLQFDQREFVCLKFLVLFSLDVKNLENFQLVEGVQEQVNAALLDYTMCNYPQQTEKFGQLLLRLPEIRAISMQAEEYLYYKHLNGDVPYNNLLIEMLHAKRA

[7] = biological target: Steroidogenic factor 1 (Homo sapiens) (UniProt Q13285); assay: SF1 (NR5A1) inverse agonists, counter-screen for LRH-1 inverse agonist project, cell-based, luminescence, high throughput (AID 651614; in the data active = inhibition above about 44%;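 note: cells cotransfected with StAR promoter reporter and SF1 expression vector; 0% = vehicle on cells with receptor and 100% = vehicle on cells lacking receptor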); conditions: cell-based SF1 luciferase reporter, at 3.6 µM, stronger effect = higher value
Sequence of Steroidogenic factor 1 (Homo sapiens) (Q13285 whole entry, looked up, the tested form may be a part): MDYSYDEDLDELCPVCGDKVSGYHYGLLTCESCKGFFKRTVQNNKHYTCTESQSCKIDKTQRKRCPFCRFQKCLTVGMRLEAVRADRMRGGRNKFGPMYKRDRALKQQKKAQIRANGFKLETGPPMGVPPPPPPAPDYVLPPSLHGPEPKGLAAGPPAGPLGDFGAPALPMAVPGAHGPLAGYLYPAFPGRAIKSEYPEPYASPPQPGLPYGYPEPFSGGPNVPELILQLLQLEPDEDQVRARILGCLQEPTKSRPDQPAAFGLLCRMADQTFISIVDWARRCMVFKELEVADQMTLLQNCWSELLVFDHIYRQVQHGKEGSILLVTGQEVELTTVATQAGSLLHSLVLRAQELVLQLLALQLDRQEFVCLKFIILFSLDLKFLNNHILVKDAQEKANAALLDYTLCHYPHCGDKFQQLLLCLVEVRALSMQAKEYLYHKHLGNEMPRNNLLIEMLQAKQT

[8] = VP16 transactivation reporter inhibitors, counter-screen for LRH-1 inverse agonist project, cell-based, luminescence, high throughput (AID 651615; in the data active = inhibition above about 33%); conditions: Gal4-VP16 luciferase reporter cells, at 3.6 µM, stronger effect = higher value
[9] = test system: transactivating tegument protein VP16 (Human herpesvirus 1); assay: VP16 transactivation reporter inhibitors, counter-screen for SRC2 inhibitor project, cell-based, luminescence, single concentration (AID 652007); conditions: cell-based VP16 transactivation luciferase reporter, at 8.9 µM, stronger effect = higher value
[10] = biological target: Nuclear receptor coactivator 2 (Homo sapiens) (UniProt Q15596); assay: SRC2 coactivator transcriptional activity inhibitors, confirmation, cell-based, luminescence, HEK293, triplicate (AID 652008;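 active = mean inhibition above 46.5%, the solvent-only control mean plus 3 SD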;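 note: 0% = DMSO-treated cells and 100% = Gossypol at 36 µM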); conditions: HEK293 GAL4-SRC2 luciferase reporter, at 8.9 µM, stronger effect = higher value
Sequence of Nuclear receptor coactivator 2 (Homo sapiens) (Q15596 whole entry, looked up, the tested form may be a part): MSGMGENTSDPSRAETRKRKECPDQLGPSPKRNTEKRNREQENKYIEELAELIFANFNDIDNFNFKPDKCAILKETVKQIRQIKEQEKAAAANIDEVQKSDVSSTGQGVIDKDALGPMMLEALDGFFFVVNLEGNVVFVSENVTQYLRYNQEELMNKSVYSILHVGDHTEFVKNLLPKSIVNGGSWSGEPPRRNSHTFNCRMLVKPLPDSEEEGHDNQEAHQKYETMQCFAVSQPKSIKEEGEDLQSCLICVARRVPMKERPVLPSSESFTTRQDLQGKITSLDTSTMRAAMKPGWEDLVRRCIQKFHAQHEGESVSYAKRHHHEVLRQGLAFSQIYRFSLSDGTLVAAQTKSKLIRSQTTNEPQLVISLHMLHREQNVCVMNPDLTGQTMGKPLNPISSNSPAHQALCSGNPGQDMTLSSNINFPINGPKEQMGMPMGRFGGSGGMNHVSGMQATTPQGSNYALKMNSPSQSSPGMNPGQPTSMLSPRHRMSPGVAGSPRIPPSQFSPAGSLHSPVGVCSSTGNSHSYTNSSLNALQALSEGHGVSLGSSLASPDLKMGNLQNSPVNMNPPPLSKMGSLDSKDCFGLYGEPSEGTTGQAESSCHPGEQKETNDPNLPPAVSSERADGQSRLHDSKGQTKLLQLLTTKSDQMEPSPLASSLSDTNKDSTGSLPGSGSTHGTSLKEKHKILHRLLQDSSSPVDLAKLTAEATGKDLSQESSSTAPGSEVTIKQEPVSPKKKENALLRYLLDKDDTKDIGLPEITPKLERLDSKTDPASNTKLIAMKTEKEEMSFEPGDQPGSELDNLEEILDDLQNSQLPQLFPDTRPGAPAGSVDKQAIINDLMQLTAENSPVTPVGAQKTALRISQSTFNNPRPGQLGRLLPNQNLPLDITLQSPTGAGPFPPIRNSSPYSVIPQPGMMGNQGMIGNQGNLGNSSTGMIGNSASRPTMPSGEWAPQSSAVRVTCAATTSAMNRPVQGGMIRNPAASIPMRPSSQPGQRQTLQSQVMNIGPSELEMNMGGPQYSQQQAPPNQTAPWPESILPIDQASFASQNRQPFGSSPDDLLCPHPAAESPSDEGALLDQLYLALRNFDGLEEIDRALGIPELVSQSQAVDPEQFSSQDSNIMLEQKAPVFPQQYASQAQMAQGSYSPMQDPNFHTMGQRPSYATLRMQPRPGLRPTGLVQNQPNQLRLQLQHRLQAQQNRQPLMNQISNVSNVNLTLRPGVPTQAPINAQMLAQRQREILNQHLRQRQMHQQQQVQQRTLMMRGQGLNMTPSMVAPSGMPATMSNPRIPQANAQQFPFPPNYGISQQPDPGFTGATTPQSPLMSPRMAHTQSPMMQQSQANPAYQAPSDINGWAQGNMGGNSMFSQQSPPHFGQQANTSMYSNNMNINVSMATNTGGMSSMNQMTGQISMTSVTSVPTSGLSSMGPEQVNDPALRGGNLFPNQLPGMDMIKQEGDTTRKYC

Measured: inhibition

Cc1ccc(NC(=O)O/N=C/c2c(C)nn(C(C)(C)C)c2C)cc1Cl
active: [1] 90.4% | [2] 88% | [3] 87.3% | [4] 85.3% | [5] 88.2% | [6] 93% | [7] 89.2% | [8] 86.5% | [9] 94.6% | [10] 98.3%

NCC(=O)Nc1ccc(Cl)cc1C(=O)c1ccc[nH]1
active: [1] 66.1% | [2] 45.8% | [3] 47% | [4] 39.9% | [5] 49.4% | [6] 55.3% | [7] 62.3% | [8] 39.2%
inactive: [9] 21.2% | [10] 43.5%

NC(=S)NN=C1c2cc(OCCN3CCOCC3)ccc2-c2ccc(OCCN3CCOCC3)cc21
active: [1] 53.8% | [2] 68.8% | [4] 65.2% | [5] 89.9% | [6] 96.3% | [7] 82.2% | [8] 91.7% | [9] 68.6% | [10] 58.9%
inactive: [3] 8.8%

C/C(CC(C)(C)C1CCCCC1)=N\NC(N)=S
active: [1] 72.2% | [2] 60.3% | [3] 48.5% | [4] 59% | [5] 45.6% | [6] 80.8% | [7] 82.8% | [8] 68.6% | [9] 43.8%
inactive: [10] 38.4%

C=C(C(=O)c1ccccc1)C(NC(C)(C)C)c1ccccc1 (configuration not stated)
active: [1] 45% | [2] 90.4% | [4] 90.2% | [5] 58.5% | [6] 93.7% | [7] 87.4% | [8] 92.9% | [9] 78.7%
inactive: [3] -116% | [10] 44.6%

COC(=O)CCn1nnc(-c2ccc(C(C)C)cc2)n1
inactive: [3] 40.5%
active: [1] 55.4% | [2] 38.7% | [4] 35.6% | [5] 48.7% | [6] 55% | [7] 46.7% | [8] 39.9% | [9] 58.8% | [10] 92.6%

O=C(N/N=C/c1c(O)ccc2ccccc12)c1cccnc1
inactive: [9] 5.29% | [10] 20.7%
active: [1] 71.2% | [2] 81.2% | [3] 73.1% | [4] 80% | [5] 88.5% | [6] 102% | [7] 89.4% | [8] 86.1%

CC(C)(C)NCC(=Cc1ccccc1)C(=O)c1ccccc1
inactive: [3] -38.5%
active: [1] 50% | [2] 82.9% | [4] 87.5% | [5] 44.6% | [6] 84.1% | [7] 84.3% | [8] 89.1% | [9] 72.5% | [10] 71.1%

O=C(Nc1nc2ccccc2[nH]1)c1ccccc1F
active: [9] 43.9% | [10] 67.2%
inactive: [1] 27.6% | [2] 19.6% | [3] -26.7% | [4] 11.2% | [5] -0.87% | [6] -32.3% | [7] 13.5% | [8] -10.4%

CC(C)(C)C(=O)/C(=C/c1ccncc1)n1cncn1
active: [1] 69.2% | [2] 55.3% | [3] 59.9% | [4] 48% | [5] 35.2% | [6] 42.6% | [7] 46.5% | [8] 69.2% | [9] 39.9% | [10] 63.3%

CCC(C)(C)c1ccc(Oc2ccc(N)cc2)cc1
active: [1] 64.5% | [2] 52.2% | [3] 51.2% | [4] 48% | [5] 57.4% | [6] 87.3% | [7] 72.8% | [8] 63.9% | [9] 90.3% | [10] 95.4%

Cc1nc2c(O)c3c(c(O)c2nc1C)C1C=CC3CC1
active: [1] 96.9% | [2] 93.2% | [3] 88.9% | [4] 92.6% | [5] 91.8% | [6] 107% | [7] 96.3% | [8] 98.5% | [9] 75% | [10] 79.4%

Cc1ccc2occ(/C=N/NC(=O)[C@@H](N)Cc3ccccc3)c(=O)c2c1
inactive: [1] 37.9% | [2] 17% | [3] 15.7% | [4] 23.3% | [9] 4.17% | [10] 44.1%

Cn1nnnc1Sc1ncnc2scc(-c3cccc(Br)c3)c12
active: [2] 43.7% | [4] 47.5% | [10] 55.7%
inactive: [1] 31.4% | [3] 43.3% | [9] 9.2%
